Compound activity: PubChem BioAssay, several laboratories
HIF-2a block: blocks HIF-2a reporter activity | 786-0 RCC cells HIF-2a reporter, luciferase luminescence, overnight | inhibition, % at 18.8 µM | hit rate 0.72% among 360,000 | AID 624352;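 active = inhibition of the luminescence signal of 40% or more relative to plate controls, in a single-dose primary screen at 18.75 µM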
KKLEB tox: reduces viability of KKLEB cystic fibrosis airway cells | activity change (cytotoxicity), % at 5 µM | AID 602141 | hit rate 0.36% among 360,000 | KKLEB CF airway cells viability, ATPlite luminescence, overnight; active compounds read low; cells stimulated with P. aeruginosa culture filtrate;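 active = corrected activity change at or below -50% at 5 µM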
TRPM1 prom inh: reduces MITF-dependent TRPM1 promoter luciferase signal. AID 488899. inhibition, % at 12.5 µM. hit rate 0.83% among 330,000. SK-MEL-5 TRPM1 promoter luciferase, 24 h;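 active = mean inhibition across replicates of 60% or more, whatever share of single replicates reaches that level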
CF NFkB inh: cystic fibrosis NF-kB activation inhibition. KKLEB NF-kB-GFP reporter, PAF-induced, GFP fluorescence overnight. inhibition, % at 5 µM. hit rate 0.86% among 360,000;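 active = at least 50% inhibition at 5 µM, scaled per plate between neutral and stimulator controls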;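 also: PAF is a Pseudomonas aeruginosa culture filtrate used as stimulus; plate controls were PAF-stimulated DMSO wells for no effect and unstimulated DMSO wells for full effect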
Peg3 prom inh-1: reduces Peg3 promoter-driven luciferase expression in HeLa; HeLa PEG-Prom luciferase reporter, luminescence, overnight; inhibition, % at 20 µM; hit rate 1.7% among 360,000; AID 588405;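 active = inhibition of at least 50% at 20 µM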
Shn3 inh set2: Schnurri-3 reporter inhibition in Clone20 osteoblasts; Clone20 osteoblast Shn3 3'UTR firefly luciferase, 24 h; inhibition, % at 12.5 µM; hit rate 0.52% among 360,000; AID 588674;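 active = mean inhibition of at least 75% with every replicate also reaching 75%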;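 also: 0% = median of neutral control wells and 100% = pilot-screen positive control compound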
Peg3 prom inh-2: confirmation of Peg3 promoter inhibitors; hit rate 84% among 1,300; inhibition, % at 20 µM; shares compounds with Peg3 prom inh-1; HeLa PEG-Prom luciferase reporter, luminescence, overnight; AID 602417;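 active = at 20 µM dose, 40% or more inhibition averaged across four replicates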
The depositor's hits bear a star; . = no result shown; ! = not confirmed by another sample. Most compounds without a hit are left out; they make up all but 2.7% or so of the library.

SMILES	HIF-2a block	KKLEB tox	TRPM1 prom inh	CF NFkB inh	Peg3 prom inh-1	Shn3 inh set2	Peg3 prom inh-2
CCC(=C(c1ccc(OC)cc1)c1ccc(OC)cc1)c1cn(CC(O)CN2CCN(C)CC2)c2ccccc12 (centres undefined)	12	-25	86*	21	105*	18	101*
O=C(Nc1ccc(-c2nc3ccccc3o2)cc1)c1ccc(N2CCOCC2)c([N+](=O)[O-])c1	-82	-51*	30	52*	51*	91*	48*
CCOC(=O)N1CCN(S(=O)(=O)c2ccc(C(=O)NNc3nc4c(C)cc(C)cc4s3)cc2)CC1	8	-7	.	-12	56*	9	92*
COc1ccc(C2NC3=C(CCC3)C3(C#N)C4(N=C(N)C23C#N)OCCO4)cc1 (centres undefined)	38	9	17	-19	67*	22	30
c1ccc(CN=C(NCc2ccccc2)NCc2ccccc2)cc1	10	-7	16	2	90*	83*	88*
O=C(NCCc1ccccc1)c1ccc2c(c1)OCO2	54*	-5	53	11	58*	22	52*
CS(=O)(=O)c1ccc(-c2sc3ccccc3c2C#CCCO)cc1	-9	3	6	-4	54*	-9	60*
Cn1c(SCC(=O)c2ccc(O)cc2O)nnc1-c1ccccc1	4	-3	-1	0	-95	1	.
CC(C)(c1ccccc1)c1ccc(OCC(O)CNC2CCN(Cc3ccccc3)CC2)cc1 (centres undefined)	6	-22	79*	12	107*	37	99*
O=C(CCS(=O)(=O)c1ccccc1)N1CCN(c2ccccc2)CC1	-147	-4	-52	0	-170	-76	.
O=C1OCCC1Sc1nnc(-c2ccc(Cl)cc2Cl)o1 (centres undefined)	76*	-14	40	9	71*	28	63*
Cc1nc(N2CCN(S(=O)(=O)c3ccccc3C#N)CC2)c2c(-c3ccccc3)csc2n1	18	-18	39	11	54*	0	62*
CN(C)C(=O)c1cccc(-c2cnc3c(NC=O)cc(-c4cccc(C(F)(F)F)c4)cn23)c1	8	-15	.	-1	57*	41	61*
CCOC(=O)C1CCN(C2=C(NS(=O)(=O)c3ccc(Br)cc3)C(=O)c3ccccc3C2=O)CC1	-34	11	32	22	-21	-21	.
COc1ccccc1OCCNC(=O)CN1C(=O)NC2(CCCCC2)C1=O	6	-12	.	16	-6	6	.
Cc1cc2c(cc1S(=O)(=O)N1CC(C)CC(C)C1)OCC(=O)N2 (centres undefined)	10	-10	.	24	-3	-3	.
CCN1CCN(Cc2ccc(NC(=O)c3cc(NC(=O)c4ccno4)cc(OC)c3)cc2C(F)(F)F)CC1	-26	-4	-4	9	62*!	3	48*
COc1cccc(Nc2nc(C(N)Cc3ccccc3)cs2)n1 (centres undefined)	-5	-12	.	11	89*	4	96*
COc1cc(SC)ccc1C(=O)Nc1cccc(C2OCCCO2)c1	-158	10	-77	20	-77	-67	.
CCc1ccn2cc(-c3ccc4c(c3)OCO4)nc2c1	60*	-76*	65*	-16	84*	81	72*
CCCN1C(=O)C2(SC(NC(C)=O)=NN2C(C)=O)c2cc(C)ccc21 (centres undefined)	15	0	7	6	14	-22	.
CCCN(CCC)CCCNC(=O)c1cn(-c2ccc(OC)cc2)c(=O)c2ccccc12	13	7	-3	-14	5	-13	.
CCn1cc(C(=O)NCc2ccco2)c(=O)c2cc(S(=O)(=O)N3CC(C)CC(C)C3)ccc21 (centres undefined)	30	6	16	-1	58*	85*	61*
COc1cc(CNc2ncnc3c2[nH]c2ccc(C)cc23)cc(OC)c1	23	-13	17	29	24	-9	.
CN(C)CCNC(=O)c1cccc2nc3cccc(F)c3nc12	-4	-3	77*	-32	105*	91*	98*
SMILES	HIF-2a block	KKLEB tox	TRPM1 prom inh	CF NFkB inh	Peg3 prom inh-1	Shn3 inh set2	Peg3 prom inh-2
Fc1c(F)c(F)c(/C=N/NC(=S)Nc2cccnc2)c(F)c1F	20	-17	5	37	101*	6	44*
COc1ccc(/C=C/C(=O)c2ccc3c(c2)OCCO3)cc1[N+](=O)[O-]	-61	-5	-26	0	71*	-4	80*
COC(=O)c1ccc2nc(NC(=O)C(C)C)sc2c1	-148	-6	-49	-1	-240	-58	.
CN1CCN(c2nc(-c3ccccc3)nc3c2oc2ccccc23)CC1	9	-2	-22	-59	66*	-12	-3
COc1cccc(/C=N/Nc2ccc(C(=O)O)cc2)c1O	95*	7	105*	0	101*	92*	94*
CCOC(=O)N1CCN(Cc2nnc(-c3cccc(Br)c3)o2)CC1	10	-3	6	-12	23	5	.
O=C(C[C@H]1C=C[C@@H](NC(=O)c2ccncc2)[C@@H](CO)O1)NCC1CC1	6	.	.	.	.	.	.
CN(C)Cc1csc(NC(=O)Nc2ccccc2Oc2ccccc2)n1	-14	-8	.	49	93*	0	20
Cc1ccccc1N(C(=O)CNC(=O)c1ccco1)C(C(=O)NC1CCCCC1)c1cccnc1 (centres undefined)	9	2	-2	-3	8	-6	.
Cc1cc(C)c2nc(NNC(=O)c3ccc(S(=O)(=O)N4CC(C)CC(C)C4)cc3)sc2c1 (centres undefined)	-36	-4	69*	9	94*	90*	99*
O=S(=O)(NC1=NCCCCC1)c1cc(F)ccc1F	1	3	-12	-37	-2	5	.
C=CCn1cc(-c2ccc(Cl)cc2)cc(C#N)c1=O	6	-16	-7	-3	10	-6	.
O=c1ccc(-c2ccc(S(=O)(=O)Nc3cccc([N+](=O)[O-])c3)s2)n[nH]1	-5	-10	-12	2	23	-1	.
CC(=O)C1=C(C)NC(SCC(=O)c2ccc(Cl)c(Cl)c2)=C(C#N)C1c1ccco1 (centres undefined)	-7	0	-4	-12	13	3	.
CC(Oc1ccc2c3c(c(=O)oc2c1)CCC3)C(=O)NCC1CCC(C(=O)O)CC1 (centres undefined)	-58	29	.	-23	-39	-47	.
COc1ccccc1C1c2ccc3ccccc3c2Oc2ncn(CCCO)c(=N)c21 (centres undefined)	1	-6	62*	16	102*	18	97*
COc1ccc2c(c1)C=C([C@@H]1C[C@H]3CN(c4ccccc4)C(=O)[C@]34CCCN14)CO2	15	14	0	0	71*	24	53*
O=C(NCC1CCCO1)c1c(O)c2cccc3c2n(c1=O)CCC3 (centres undefined)	-29	1	-5	-5	0	-2	.
O=C(CNC(=O)c1ccccc1)NCCc1ccc(O)c(O)c1	2	0	2	-24	13	9	.
